Bioassay records (PubChem)
In the library only some 6.3% were active in any assay of this set; here they are far more common.
RORgamma inh: ROR gamma (mouse) transcription inhibition; P51450; Drosophila S2 Gal4-RORgamma UAS-luciferase reporter, 20 h; Potency, µM (highest dose often 53.6 µM), without a hit: top-dose activity change, negative = inhibition, most hits filed as inhibitors; 5.4% of 310,000 active; note: % is set by controls: 0 for no effect and ±100 for the full control effect; nearly all actives have a fitted effect of over 60% in size
Target sequence (P51450 whole entry, looked up, the tested form may be a part): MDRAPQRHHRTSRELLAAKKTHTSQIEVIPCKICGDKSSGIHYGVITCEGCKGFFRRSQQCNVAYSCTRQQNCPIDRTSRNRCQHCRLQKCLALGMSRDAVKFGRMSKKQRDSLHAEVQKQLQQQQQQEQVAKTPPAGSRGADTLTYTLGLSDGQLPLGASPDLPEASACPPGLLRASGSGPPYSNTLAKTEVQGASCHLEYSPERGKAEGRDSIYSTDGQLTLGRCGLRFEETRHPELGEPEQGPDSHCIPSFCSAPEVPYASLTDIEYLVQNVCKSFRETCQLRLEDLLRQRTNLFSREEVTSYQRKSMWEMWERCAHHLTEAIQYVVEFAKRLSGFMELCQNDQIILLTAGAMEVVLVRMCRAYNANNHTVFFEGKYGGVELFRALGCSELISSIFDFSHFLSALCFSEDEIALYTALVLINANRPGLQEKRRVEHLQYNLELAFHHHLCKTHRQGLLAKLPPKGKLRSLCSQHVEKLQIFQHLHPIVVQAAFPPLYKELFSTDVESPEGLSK
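Compounds are pin-transferred onto Drosophila Schneider cells expressing a copper-inducible Gal4–ROR gamma transactivation domain fusion. After 1 hr, copper sulfate is added to 700 uM final; luciferase is read 20 hr later.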
HepG2 viability: HepG2 cytotoxicity, counter-screen for TGF-b inhibitors; HepG2 CAGA-GFP viability, ATP luminescence, 18 h; 0.76% of 410,000 active; Potency, µM (top dose mostly 46.1 µM), inactives show at the highest dose activity change, negative = cytotoxicity, hits mostly cytotoxic
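HepG2 CAGA-GFP cells (1000/well, DMEM with 1% FBS) received compound, then TGF-beta at 500 pg/mL final, and were incubated 18 hours at 37 degrees C. Viability was read by CellTiter-Glo luminescence. Media-only wells were set as complete cell-killing and DMSO as no toxicity.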
ATXN viability: cell viability loss in ATXN counter-screen; S2 cells (HEK-293 line with an ATXN2-luciferase reporter) viability, CellTiter-Fluor protease fluorescence, 24 h; Potency, µM (highest dose often 56.7 µM), usual class: cytotoxic; 0.49% of 400,000 active; note: nearly all actives have a fitted effect of over 40% in size
ATXN2 expr inh: ATXN2 expression inhibition; HEK-293 ATXN2-luciferase reporter, luminescence, 24 h; Potency, µM (series often up to 57 µM), for inactives: top-dose activity change, negative = inhibition, hits mostly inhibitors; 0.72% of 360,000 active; AID 1745845; note: % is set by controls: 0 for no effect and ±100 for the full control effect; nearly all actives have a fitted effect of over 55% in size
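ATXN2-luciferase reporter cells (luciferase flanked by upstream and downstream ATXN2 gene portions) were treated 24 h at 37 °C with compounds at up to 57 uM. SteadyGlo luminescence gave expression; GF-AFC fluorescence gave viability.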
TGFb inhibitor: blocks TGF-b signaling | Potency, µM (highest dose often 46.1 µM), without a hit: at the top dose activity, negative = inhibition, usual class: inhibitors | 1.2% of 410,000 active | HepG2 CAGA-GFP TGF-b/SMAD3 reporter, GFP fluorescence, 18 h; TGF-beta stimulated, 500 pg/mL final; note: % is set by controls: 0 for no effect and ±100 for the full control effect; nearly all actives have a fitted effect of over 65% in size
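Per well, imaged GFP fluorescence of HEPG2 CAGA-GFP cells gives the signal; cells get compound, then TGF-beta (500 pg/mL final), 18 h at 37 degrees C; %Activity versus -TGF-beta and +DMSO controls.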
VP16 counter: Gal4-VP16 reporter inhibition counter-screen. Drosophila S2 Gal4-VP16 UAS-luciferase, luminescence, 20 h. Potency, µM (highest dose often 53.6 µM), for the others: top-dose activity, negative = inhibition, hits mostly inhibitors. 3.5% of 310,000 active. AID 2546;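 note: Gal4-VP16 expression switched on by copper sulfate through the metallothionein promoter; % is set by controls: 0 for no effect and ±100 for the full control effect; nearly all actives have a fitted effect of over 50% in size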
The depositor's hits bear a star; [ ] = remark or other dose. Calls come from the whole dose curve; as a rule, active = well fitted curve in the direction sought with a large enough effect; inconclusive = small, poorly fitted or top-dose-only effect, or another doubt; inactive = no such curve, though single readings can be large; an effect the other way counts as inactive or inconclusive. Potency is the fitted concentration of half-maximal effect.

What do the screens show for `CCN(CC)C(=O)c1cccc(-c2csc(C(C)(NC(C)=O)c3ccc(OC)cc3)n2)c1` (stereo not drawn)?
HepG2 viability: -13%; ATXN viability: inconclusive; ATXN2 expr inh: 8%; TGFb inhibitor: -5%

How did COc1cc(C(=O)N2CCCCC2c2cc(C(=O)Nc3ccccc3)no2)cc(OC)c1C (stereo not drawn) do in these assays?
HepG2 viability: -6%; ATXN viability: inconclusive; ATXN2 expr inh: -26%; TGFb inhibitor: -16%

Results for COc1ccc(C(=O)NC(C)c2nc3ccccc3[nH]2)cc1OC (stereo not drawn) ?
RORgamma inh: -8%; HepG2 viability: 5%; ATXN viability: inactive; ATXN2 expr inh: 7%; TGFb inhibitor: 7%; VP16 counter: -4%

What do the screens show for `COc1ccccc1N1CCN(CC(O)COc2ccc(C)cc2C(C)(C)C)CC1` (stereo not drawn)?
HepG2 viability: 16µM*; TGFb inhibitor: inconclusive

How did CC(/C=C/c1cccc([N+](=O)[O-])c1)=N\NC(=O)c1ccncc1 do in these assays?
RORgamma inh: 5µM*; HepG2 viability: -31%; ATXN viability: inconclusive; ATXN2 expr inh: -3%; TGFb inhibitor: -8%; VP16 counter: 10µM*

What do the screens show for `CCOc1cccc2sc(Nc3nc4ccc(NC(C)=O)cc4s3)nc12`?
RORgamma inh: 3.5µM*; HepG2 viability: -26%; ATXN viability: inactive; ATXN2 expr inh: inconclusive; TGFb inhibitor: 0%; VP16 counter: 4µM*

Results for O=C(CNc1ccc2ccccc2c1)N/N=C/c1ccc(C(=O)O)cc1 ?
RORgamma inh: -18%; HepG2 viability: 0%; ATXN viability: inactive; ATXN2 expr inh: 11%; TGFb inhibitor: -5%; VP16 counter: 0%

Results for O=C(C=Cc1ccccc1O)c1ccccc1O ?
HepG2 viability: 22µM*; ATXN viability: inconclusive; ATXN2 expr inh: -24%; TGFb inhibitor: inconclusive

What do the screens show for `O=[N+]([O-])c1ccc(/C=N/NC(=S)Nc2ccccc2C(F)(F)F)o1`?
RORgamma inh: 11µM*; HepG2 viability: -22%; ATXN viability: inactive; ATXN2 expr inh: -16%; TGFb inhibitor: 0%; VP16 counter: inconclusive

What do the screens show for `CCn1ccnc1CN1CCCC(C(=O)c2ccc3cc(OC)ccc3c2)C1` (stereo not drawn)?
RORgamma inh: 0.022µM*; HepG2 viability: -28%; ATXN viability: inactive; ATXN2 expr inh: inconclusive; TGFb inhibitor: inconclusive; VP16 counter: 1.6µM*

What do the screens show for `CCOC(=O)c1cc([N+](=O)[O-])cc([N+](=O)[O-])c1Sc1ncnc2nc[nH]c12`?
HepG2 viability: -101%; ATXN2 expr inh: inconclusive; TGFb inhibitor: 13µM*

Results for O=C(O)Cn1cc(/C=N/Nc2ccc([N+](=O)[O-])cn2)c2ccccc21 ?
RORgamma inh: -1%; HepG2 viability: -17%; ATXN viability: inconclusive; ATXN2 expr inh: 2%; TGFb inhibitor: 1%; VP16 counter: 8%

How did CN=c1scc(C)n1/N=C/c1ccc2c(c1)OCO2 do in these assays?
RORgamma inh: inconclusive; HepG2 viability: -39%; ATXN viability: inactive; ATXN2 expr inh: -19%; TGFb inhibitor: inconclusive; VP16 counter: inconclusive

Results for Cc1ccc(-c2nnc(Cc3ccc(Cl)cc3)o2)cc1 ?
RORgamma inh: inconclusive; HepG2 viability: -4%; ATXN viability: inactive; ATXN2 expr inh: 43%; TGFb inhibitor: inconclusive; VP16 counter: 19%

What do the screens show for `CSc1ccc(CN2CCC(C)(Oc3cccc(C#N)c3)C2)cc1` (stereo not drawn)?
HepG2 viability: -35%; ATXN viability: inactive; ATXN2 expr inh: -19%; TGFb inhibitor: -3%

Results for COC(=O)c1cc(C)sc1NC(=O)CN1CCN(C(=O)C2CCCO2)CC1 (stereo not drawn) ?
RORgamma inh: 10µM*; HepG2 viability: 0%; ATXN viability: inconclusive; ATXN2 expr inh: 1%; TGFb inhibitor: 16%; VP16 counter: inconclusive

How did Cc1ccc(-c2nn(-c3ccccc3)cc2C2SCC(=O)N2Cc2ccccc2)o1 (stereo not drawn) do in these assays?
RORgamma inh: 11µM*; HepG2 viability: 4%; ATXN viability: inactive; ATXN2 expr inh: -24%; TGFb inhibitor: inconclusive; VP16 counter: inconclusive

What do the screens show for `COc1cc(C2C(=O)N(C3CCCCC3)CC(=O)N2C2CCCCC2)ccc1OC(C)C` (stereo not drawn)?
HepG2 viability: -6%; TGFb inhibitor: -4%

How did CC(C)(C)c1ccccc1NC(=S)NC1CCCC1 do in these assays?
RORgamma inh: 4.5µM*; HepG2 viability: -18%; ATXN viability: inactive; ATXN2 expr inh: 0%; TGFb inhibitor: -26%; VP16 counter: 3.5µM*

Results for COc1ccccc1C(=O)CC(=O)c1ccccc1 ?
RORgamma inh: 10µM*; HepG2 viability: -23%; ATXN viability: inactive; ATXN2 expr inh: 10%; TGFb inhibitor: -17%; VP16 counter: -68%

Results for CC(SC1=NCCS1)C(=O)Nc1nnc(-c2ccc(Cl)cc2)s1 (stereo not drawn) ?
RORgamma inh: 5µM*; HepG2 viability: -15%; ATXN viability: inactive; ATXN2 expr inh: 53%; TGFb inhibitor: 14%; VP16 counter: 8.9µM*

Results for NCCCC[C@H](NC(=O)[C@@H]1CCCN1C(=O)[C@@H]1CSSC[C@H](NC(=O)CNC(=O)CNC(=O)CN)C(=O)N[C@@H](Cc2ccc(O)cc2)C(=O)N[C@@H](Cc2ccccc2)C(=O)N[C@@H](CCC(N)=O)C(=O)N[C@@H](CC(N)=O)C(=O)N1)C(=O)NCC(N)=O ?
ATXN viability: inactive

Results for Cc1ccc2[nH]c(=O)c3cc(C(=O)NC(C)C)sc3c2c1 ?
RORgamma inh: 9%; HepG2 viability: 3%; ATXN viability: inactive; ATXN2 expr inh: 2%; TGFb inhibitor: -6%; VP16 counter: -11%

How did O=[N+]([O-])c1ccc(-c2cn(-c3ccccc3)c(=S)[nH]2)cc1 do in these assays?
RORgamma inh: inconclusive; HepG2 viability: 1%; ATXN viability: inactive; ATXN2 expr inh: 6%; TGFb inhibitor: 0%; VP16 counter: inconclusive

Results for Cc1ccc(C)c(CN2C(=O)c3ccccc3S(=O)(=O)c3ccc(C(=O)NCCC4=CCCCC4)cc32)c1 ?
HepG2 viability: 3%

How did CCOc1cc(NC(C)=O)ccc1C(=O)OC do in these assays?
RORgamma inh: 2%; ATXN viability: inactive; ATXN2 expr inh: 13%; VP16 counter: -8%

What do the screens show for `CCOC(=O)c1sc(NC(=S)NC(=O)C2CC2)cc1C`?
RORgamma inh: 1µM*; HepG2 viability: -17%; ATXN viability: inactive; ATXN2 expr inh: 5%; TGFb inhibitor: 0%; VP16 counter: 1µM*

How did CCC(=O)Nc1ccc(N2CCN(C(=O)c3ccccc3C)CC2)cc1 do in these assays?
RORgamma inh: 37%; HepG2 viability: -4%; ATXN viability: inactive; ATXN2 expr inh: 8%; TGFb inhibitor: -10%; VP16 counter: 18%
